Test results published in the supplement of paper PMC11732987, “Enantioselective OTUD7B fragment discovery through chemoproteomics screening and high-throughput optimisation” (Communications Chemistry, 2025).

Key:
Test in all cases: log2 ratio of Biotin-Ahx-Ub-VS probe labelling (fragment/DMSO); higher = less target engagement (more negative = stronger competition), active = hit call of the paper (q ≤ 0.05, log2 ratio ≤ -1)
Settings in all cases: compound concentration: 200 uM; treatment time: 3 h
USP34 = USP34 (UniProt Q70CQ2)
USP34, sequence (Q70CQ2 whole entry, the tested form may be a part): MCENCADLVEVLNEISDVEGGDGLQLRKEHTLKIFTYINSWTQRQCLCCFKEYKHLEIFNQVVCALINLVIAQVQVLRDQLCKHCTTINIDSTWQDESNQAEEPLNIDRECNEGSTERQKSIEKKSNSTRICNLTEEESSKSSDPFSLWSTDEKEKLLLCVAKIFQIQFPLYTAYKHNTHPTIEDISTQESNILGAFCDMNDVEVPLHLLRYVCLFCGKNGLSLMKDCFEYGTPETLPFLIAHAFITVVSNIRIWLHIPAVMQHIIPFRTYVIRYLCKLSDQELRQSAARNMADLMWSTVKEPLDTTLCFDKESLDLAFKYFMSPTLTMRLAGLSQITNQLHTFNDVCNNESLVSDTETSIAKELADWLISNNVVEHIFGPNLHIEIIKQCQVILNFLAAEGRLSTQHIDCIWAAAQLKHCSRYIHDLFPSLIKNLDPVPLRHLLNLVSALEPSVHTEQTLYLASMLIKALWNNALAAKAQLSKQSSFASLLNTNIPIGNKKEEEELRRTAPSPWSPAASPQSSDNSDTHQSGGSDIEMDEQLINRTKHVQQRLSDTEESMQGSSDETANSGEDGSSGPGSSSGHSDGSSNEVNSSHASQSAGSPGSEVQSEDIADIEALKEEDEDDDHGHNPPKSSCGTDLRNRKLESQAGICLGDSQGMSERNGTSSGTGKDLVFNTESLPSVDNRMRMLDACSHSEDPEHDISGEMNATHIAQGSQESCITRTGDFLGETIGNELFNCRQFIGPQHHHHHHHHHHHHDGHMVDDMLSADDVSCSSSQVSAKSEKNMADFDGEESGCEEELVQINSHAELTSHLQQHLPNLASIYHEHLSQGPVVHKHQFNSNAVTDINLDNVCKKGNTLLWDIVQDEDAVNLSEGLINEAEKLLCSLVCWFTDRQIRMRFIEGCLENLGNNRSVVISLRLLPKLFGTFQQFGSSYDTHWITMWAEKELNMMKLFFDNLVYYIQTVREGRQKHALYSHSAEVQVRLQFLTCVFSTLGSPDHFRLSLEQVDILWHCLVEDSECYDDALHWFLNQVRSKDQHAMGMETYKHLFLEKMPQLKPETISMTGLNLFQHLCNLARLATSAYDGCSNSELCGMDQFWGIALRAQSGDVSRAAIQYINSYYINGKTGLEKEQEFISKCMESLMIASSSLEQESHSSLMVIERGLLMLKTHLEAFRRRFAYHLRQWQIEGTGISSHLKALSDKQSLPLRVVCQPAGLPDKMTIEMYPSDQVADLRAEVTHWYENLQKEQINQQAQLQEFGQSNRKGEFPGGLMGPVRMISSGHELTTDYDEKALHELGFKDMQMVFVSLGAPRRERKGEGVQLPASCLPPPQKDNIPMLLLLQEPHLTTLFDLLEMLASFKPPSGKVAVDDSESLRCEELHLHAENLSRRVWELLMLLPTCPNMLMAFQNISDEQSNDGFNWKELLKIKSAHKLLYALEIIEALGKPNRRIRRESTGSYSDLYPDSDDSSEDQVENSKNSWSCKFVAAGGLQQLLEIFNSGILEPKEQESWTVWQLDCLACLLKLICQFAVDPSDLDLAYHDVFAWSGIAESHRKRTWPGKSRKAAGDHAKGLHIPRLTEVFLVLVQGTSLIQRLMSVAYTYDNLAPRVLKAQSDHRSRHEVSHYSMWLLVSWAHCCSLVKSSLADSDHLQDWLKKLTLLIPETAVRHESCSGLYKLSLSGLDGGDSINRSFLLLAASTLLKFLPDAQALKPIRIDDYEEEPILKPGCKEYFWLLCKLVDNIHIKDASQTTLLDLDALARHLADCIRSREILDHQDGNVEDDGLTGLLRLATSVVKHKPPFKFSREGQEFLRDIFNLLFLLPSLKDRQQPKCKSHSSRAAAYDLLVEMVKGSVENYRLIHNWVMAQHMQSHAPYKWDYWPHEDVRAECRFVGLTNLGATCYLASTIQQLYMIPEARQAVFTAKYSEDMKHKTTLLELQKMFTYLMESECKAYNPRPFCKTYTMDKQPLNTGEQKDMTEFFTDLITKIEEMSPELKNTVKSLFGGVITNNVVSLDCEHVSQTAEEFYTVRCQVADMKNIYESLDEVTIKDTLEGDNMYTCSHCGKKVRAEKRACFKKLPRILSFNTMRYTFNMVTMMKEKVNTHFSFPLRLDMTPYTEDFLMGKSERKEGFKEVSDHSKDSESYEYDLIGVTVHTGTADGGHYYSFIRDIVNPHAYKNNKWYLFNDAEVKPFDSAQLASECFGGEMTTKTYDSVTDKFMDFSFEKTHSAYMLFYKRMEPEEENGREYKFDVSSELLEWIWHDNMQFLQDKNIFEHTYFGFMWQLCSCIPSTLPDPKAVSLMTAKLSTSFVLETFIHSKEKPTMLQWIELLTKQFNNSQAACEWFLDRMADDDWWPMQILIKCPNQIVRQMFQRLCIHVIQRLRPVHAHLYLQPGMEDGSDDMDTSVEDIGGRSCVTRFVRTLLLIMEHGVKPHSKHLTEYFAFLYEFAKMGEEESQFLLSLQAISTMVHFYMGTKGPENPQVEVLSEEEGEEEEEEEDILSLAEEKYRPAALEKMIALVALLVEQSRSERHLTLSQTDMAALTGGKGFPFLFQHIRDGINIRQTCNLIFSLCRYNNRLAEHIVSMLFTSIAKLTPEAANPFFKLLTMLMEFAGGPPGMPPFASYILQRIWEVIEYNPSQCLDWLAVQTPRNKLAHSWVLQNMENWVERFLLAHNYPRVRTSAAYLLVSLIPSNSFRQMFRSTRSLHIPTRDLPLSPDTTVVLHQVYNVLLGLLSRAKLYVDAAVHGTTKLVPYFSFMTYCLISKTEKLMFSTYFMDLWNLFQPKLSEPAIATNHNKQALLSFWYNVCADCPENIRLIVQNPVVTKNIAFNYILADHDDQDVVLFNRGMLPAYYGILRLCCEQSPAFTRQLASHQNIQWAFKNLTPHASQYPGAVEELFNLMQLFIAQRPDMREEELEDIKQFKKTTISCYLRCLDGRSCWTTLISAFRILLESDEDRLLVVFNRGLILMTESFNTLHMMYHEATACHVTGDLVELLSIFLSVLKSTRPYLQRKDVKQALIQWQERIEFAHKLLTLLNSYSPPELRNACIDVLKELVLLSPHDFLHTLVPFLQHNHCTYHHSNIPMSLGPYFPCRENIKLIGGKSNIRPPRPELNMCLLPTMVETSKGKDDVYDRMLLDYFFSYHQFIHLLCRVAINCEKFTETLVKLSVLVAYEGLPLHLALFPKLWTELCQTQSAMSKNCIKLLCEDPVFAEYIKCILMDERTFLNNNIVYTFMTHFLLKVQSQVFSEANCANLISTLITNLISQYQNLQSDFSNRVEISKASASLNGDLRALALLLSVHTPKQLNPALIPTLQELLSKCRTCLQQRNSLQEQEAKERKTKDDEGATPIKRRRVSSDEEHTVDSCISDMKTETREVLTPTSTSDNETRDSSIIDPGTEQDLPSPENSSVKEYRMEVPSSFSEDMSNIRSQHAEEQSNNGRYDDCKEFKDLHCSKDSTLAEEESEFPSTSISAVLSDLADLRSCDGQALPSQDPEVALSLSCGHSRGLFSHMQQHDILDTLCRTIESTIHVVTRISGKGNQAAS
In short: (§1)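 HEK293T lysate, 495 µg per sample in Tris/CHAPS/IGEPAL buffer with protease inhibitors, was treated in triplicate with fragment at 200 µM or vehicle for 3 h and then with Biotin-Ahx-Ub-VS at 0.5 µM final for 1 h. Labelled DUBs were NeutrAvidin-enriched, digested with LysC and trypsin, and run by diaPASEF LC-MS/MS. Spectronaut label-free quantities were global-median-normalised, and values are average log2 fragment/vehicle ratios by unpaired t-test on proteins with ≥2 unique peptides.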

USP36 = biological target: T1, USP36 (UniProt Q9P275)
T1 sequence (whole entry): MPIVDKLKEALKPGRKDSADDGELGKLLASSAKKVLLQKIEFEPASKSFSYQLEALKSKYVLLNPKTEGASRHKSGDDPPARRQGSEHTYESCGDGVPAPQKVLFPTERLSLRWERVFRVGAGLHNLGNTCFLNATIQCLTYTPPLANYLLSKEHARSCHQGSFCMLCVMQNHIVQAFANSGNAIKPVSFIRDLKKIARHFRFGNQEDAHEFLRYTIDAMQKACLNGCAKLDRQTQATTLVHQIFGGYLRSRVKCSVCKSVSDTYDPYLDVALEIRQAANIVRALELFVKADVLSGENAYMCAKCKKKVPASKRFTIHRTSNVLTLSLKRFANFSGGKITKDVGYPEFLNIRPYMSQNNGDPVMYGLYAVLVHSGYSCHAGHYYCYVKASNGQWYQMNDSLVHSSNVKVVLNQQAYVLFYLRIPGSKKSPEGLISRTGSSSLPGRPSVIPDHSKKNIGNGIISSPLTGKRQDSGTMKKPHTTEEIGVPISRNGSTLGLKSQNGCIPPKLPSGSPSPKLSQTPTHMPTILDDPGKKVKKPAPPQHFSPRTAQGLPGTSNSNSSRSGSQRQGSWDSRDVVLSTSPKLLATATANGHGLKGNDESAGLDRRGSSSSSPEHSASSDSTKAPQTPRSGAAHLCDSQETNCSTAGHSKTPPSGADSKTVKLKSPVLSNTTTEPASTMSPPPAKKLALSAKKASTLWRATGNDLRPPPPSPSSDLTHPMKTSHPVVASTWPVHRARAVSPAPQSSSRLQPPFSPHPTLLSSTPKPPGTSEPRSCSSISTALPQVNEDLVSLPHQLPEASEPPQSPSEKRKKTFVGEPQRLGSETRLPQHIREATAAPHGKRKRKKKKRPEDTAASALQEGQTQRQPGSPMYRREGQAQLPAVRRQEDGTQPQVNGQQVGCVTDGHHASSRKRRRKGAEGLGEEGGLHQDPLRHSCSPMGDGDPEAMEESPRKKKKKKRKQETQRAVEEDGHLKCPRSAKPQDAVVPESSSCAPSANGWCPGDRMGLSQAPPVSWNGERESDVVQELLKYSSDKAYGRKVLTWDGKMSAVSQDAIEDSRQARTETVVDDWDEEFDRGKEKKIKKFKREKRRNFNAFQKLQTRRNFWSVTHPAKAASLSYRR
In short: as §1

USP38 = biological target: T2, USP38 (UniProt Q8NB14)
T2 sequence (whole entry): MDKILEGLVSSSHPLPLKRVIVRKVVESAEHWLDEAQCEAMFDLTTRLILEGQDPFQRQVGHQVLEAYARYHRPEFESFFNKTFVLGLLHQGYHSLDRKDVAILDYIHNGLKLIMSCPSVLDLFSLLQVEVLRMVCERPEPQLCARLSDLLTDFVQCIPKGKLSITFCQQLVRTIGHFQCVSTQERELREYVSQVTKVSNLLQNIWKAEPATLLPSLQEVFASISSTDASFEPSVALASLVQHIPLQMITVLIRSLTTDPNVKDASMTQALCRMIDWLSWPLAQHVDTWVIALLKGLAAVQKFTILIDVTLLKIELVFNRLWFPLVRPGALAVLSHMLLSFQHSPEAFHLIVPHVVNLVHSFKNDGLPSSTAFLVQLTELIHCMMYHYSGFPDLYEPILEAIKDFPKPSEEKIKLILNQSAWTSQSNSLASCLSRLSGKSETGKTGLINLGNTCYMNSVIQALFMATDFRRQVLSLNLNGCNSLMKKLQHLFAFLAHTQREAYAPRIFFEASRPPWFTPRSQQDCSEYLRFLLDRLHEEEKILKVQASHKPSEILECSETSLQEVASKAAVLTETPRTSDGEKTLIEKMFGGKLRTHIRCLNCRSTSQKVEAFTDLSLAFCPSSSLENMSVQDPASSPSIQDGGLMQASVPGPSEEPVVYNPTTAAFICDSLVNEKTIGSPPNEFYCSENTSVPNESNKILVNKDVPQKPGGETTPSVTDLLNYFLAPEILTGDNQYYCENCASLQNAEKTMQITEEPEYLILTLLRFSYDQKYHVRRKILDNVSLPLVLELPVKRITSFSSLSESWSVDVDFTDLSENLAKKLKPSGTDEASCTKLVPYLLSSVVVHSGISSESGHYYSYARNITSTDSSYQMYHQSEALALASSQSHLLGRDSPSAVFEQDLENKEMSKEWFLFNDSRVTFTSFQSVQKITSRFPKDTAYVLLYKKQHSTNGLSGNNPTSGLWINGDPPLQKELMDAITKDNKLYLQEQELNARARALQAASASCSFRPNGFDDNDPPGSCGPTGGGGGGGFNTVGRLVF
In short: as §1

USP39 = biological target: T3, USP39 (UniProt Q53GS9)
T3 sequence (whole entry): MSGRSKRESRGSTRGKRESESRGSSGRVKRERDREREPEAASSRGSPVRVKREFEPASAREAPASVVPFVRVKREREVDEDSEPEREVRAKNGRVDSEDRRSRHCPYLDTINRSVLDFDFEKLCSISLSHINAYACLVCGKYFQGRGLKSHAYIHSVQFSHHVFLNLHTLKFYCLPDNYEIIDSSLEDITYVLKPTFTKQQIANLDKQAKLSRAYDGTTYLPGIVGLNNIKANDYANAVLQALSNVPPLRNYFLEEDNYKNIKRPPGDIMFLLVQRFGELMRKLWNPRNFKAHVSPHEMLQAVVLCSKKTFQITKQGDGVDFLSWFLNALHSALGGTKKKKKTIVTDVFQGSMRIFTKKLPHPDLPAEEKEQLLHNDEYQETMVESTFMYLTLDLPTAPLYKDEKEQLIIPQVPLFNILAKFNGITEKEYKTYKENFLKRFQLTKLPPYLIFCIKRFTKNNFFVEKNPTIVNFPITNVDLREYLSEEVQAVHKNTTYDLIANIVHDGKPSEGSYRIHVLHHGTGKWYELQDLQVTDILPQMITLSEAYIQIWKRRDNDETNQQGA
In short: as §1

USP4 = biological target: T4, USP4 (UniProt Q13107)
T4 sequence (whole entry): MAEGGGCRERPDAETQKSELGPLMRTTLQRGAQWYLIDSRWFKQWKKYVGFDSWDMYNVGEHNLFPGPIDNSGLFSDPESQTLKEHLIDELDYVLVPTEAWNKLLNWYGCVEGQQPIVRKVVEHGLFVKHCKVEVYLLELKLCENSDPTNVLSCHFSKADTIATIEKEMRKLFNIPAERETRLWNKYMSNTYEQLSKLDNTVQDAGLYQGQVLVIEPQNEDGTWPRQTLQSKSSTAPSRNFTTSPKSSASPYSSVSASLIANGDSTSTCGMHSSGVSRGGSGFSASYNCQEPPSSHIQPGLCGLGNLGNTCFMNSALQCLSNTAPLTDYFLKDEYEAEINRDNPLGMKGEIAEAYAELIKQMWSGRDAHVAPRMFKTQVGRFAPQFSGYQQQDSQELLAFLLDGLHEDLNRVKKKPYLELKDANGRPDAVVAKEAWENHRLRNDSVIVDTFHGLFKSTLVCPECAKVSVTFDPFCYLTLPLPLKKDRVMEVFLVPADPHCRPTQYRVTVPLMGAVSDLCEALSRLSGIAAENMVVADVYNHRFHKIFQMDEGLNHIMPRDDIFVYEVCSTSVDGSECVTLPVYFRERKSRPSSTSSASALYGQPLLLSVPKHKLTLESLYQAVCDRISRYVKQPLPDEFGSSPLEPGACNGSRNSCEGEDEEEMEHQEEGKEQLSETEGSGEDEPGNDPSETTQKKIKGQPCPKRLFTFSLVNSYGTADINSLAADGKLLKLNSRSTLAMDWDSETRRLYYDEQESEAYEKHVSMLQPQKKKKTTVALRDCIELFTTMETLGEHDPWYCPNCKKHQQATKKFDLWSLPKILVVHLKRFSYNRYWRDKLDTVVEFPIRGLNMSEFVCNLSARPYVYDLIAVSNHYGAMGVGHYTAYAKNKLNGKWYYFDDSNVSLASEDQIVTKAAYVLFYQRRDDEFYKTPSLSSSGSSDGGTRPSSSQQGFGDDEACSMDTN
In short: as §1

Measured: log2 ratio of Biotin-Ahx-Ub-VS probe labelling

Cc1nc(CC2CCN(C(=O)CCl)CC2)no1
inactive: USP34 -0.459 | USP36 -0.425 | USP38 -0.544 | USP39 0.344 | USP4 -0.686
